Assay results from PubChem BioAssay (Tox21).
Values joined by “and” are separate entries in the source; they are usually repeats but may differ in a detail not shown here. Equal entries are not always repeated. Records with an inconclusive call do not appear. Active and inactive are the calls of the source. Unless noted, calls follow the shape of the dose curve; as a rule, active = well fitted curve in the direction sought with a large enough effect in the repeat runs; inconclusive = weak or mixed curves; inactive = no such curve, though single readings can be large; an effect the other way counts as inactive or inconclusive.

How the values were obtained:
[1] = qHTS assay to identify small molecule agonists of the hypoxia (HIF-1) signaling pathway - cell viability counter screen (AID 1224844; calls by dose curve; also: nearly all actives have a fitted effect of over 50% in size)
Outline: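 HRE-bla ME-180; 0.5% dFBS; cpd 17 h, 37C, 5% CO2; CellTiter-Glo lum., 30 min RT, post-FRET read, same wells.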

[2] = qHTS assay to identify small molecule agonists of H2AX (AID 1224845; active = well fitted activation curve with a large enough effect in the signal ratio in the repeat runs, not every such curve was filed as active; the % refers to the signal ratio)
Outline: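 Wild-type CHO-K1 cells, plated overnight, exposed 3hr at 37C to 15 concentrations (0.76% DMSO final). Lysed, then HTRF anti-pH2AX (S139) cryptate and anti-H2AX-d2 antibodies, 24 hr room temperature; 665/620 nm emission read.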

[3] = qHTS assay to identify small molecule agonists of H2AX - cell viability counter screen (AID 1224847; calls by dose curve; also: top concentration of the series differs between compounds; nearly all actives have a fitted effect of over 30% in size)
Outline: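 After overnight plating of 1000 CHO-K1 cells per well, a 15-concentration compound series was applied for 3 hr at 37C. Luminescence from CellTiter-Glo, read following 30 min at room temperature, reflected cell viability.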

[4] = qHTS RealTime-Glo MT Cell Viability Assay in HepG2 cells - 24 hour (AID 1224867); also: nearly all actives have a fitted effect of over 50% in size
Outline: (§1)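 Viability was tracked continuously by NanoLuc luminescence from prosubstrate reduced by living HepG2 cells, at successive time points over 40 h of compound exposure. Cells with reagent were preincubated 5 h at 37 °C before compound addition.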

[5] = qHTS RealTime-Glo MT Cell Viability Assay in HepG2 cells - 40 hour (AID 1224870); also: nearly all actives have a fitted effect of over 50% in size
Outline: (§2)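 HepG2 cells (600/well) mixed with RealTime-Glo MT reagent, settled 5 h at 37 C/5% CO2 before compound addition. Nonlytic NanoLuc luminescence from viable-cell prosubstrate reduction read repeatedly during 40 h treatment at 37 C.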

[6] = A CellTox Green Cytotoxicity Assay to monitor cytotoxicity in HEK293 cells - 40 hour (AID 1224871); also: nearly all actives have a fitted effect of over 45% in size
Outline: (§3)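 Tox21 screen in HEK293: membrane-impermeant cyanine dye fluoresces on binding dead-cell DNA; compound pinned 5 h post-seeding, plates held at 37 C, signal read repeatedly through 40 h.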

[7] = qHTS RealTime-Glo MT Cell Viability Assay in HEK293 cells - 16 hour (AID 1224872); also: top concentration of the series differs between compounds; nearly all actives have a fitted effect of over 50% in size
Outline: (§4)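 Viability tracked continuously by luminescence as live cells reduce a prosubstrate for NanoLuc; HEK293 cells preincubated 5 h, compound-treated at 37 C, and read at 0, 8, 16, 24, 32 and 40 h.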

[8] = qHTS RealTime-Glo MT Cell Viability Assay in HepG2 cells - 8 hour (AID 1224873); also: nearly all actives have a fitted effect of over 55% in size
Outline: as §2

[9] = qHTS RealTime-Glo MT Cell Viability Assay in HEK293 cells - 40 hour (AID 1224874); settings: RealTime-Glo luminescence; max response: active compounds read low; also: nearly all actives have a fitted effect of over 50% in size
Outline: (§5)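 HEK293 + NanoLuc + prosubstrate, 600 cells/well; 5 h, 37 C/5% CO2; compound 23 nL in DMSO by pintool; 37 C; luminescence read at 0, 8, 16, 24, 32 and 40 h time points.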

[10] = A CellTox Green Cytotoxicity Assay to monitor cytotoxicity in HEK293 cells - 24 hour (AID 1224875); also: series mostly up to about 77 µM; nearly all actives have a fitted effect of over 45% in size
Outline: as §3

[11] = A CellTox Green Cytotoxicity Assay to monitor cytotoxicity in HepG2 cells - 16 hour (AID 1224876); also: nearly all actives have a fitted effect of over 45% in size
Outline: (§6)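 Measurements at 0, 8, 16, 24, 32 and 40 h of treatment captured CellTox Green fluorescence in HepG2 cells that had been co-plated with reagent and preincubated 5 h at 37 C/5% CO2.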

[12] = qHTS RealTime-Glo MT Cell Viability Assay in HepG2 cells - 32 hour (AID 1224877); also: nearly all actives have a fitted effect of over 55% in size
Outline: as §1

[13] = A CellTox Green Cytotoxicity Assay to monitor cytotoxicity in HepG2 cells - 24 hour (AID 1224878); also: nearly all actives have a fitted effect of over 45% in size
Outline: as §6

[14] = qHTS RealTime-Glo MT Cell Viability Assay in HEK293 cells - 0 hour (AID 1224880)
Outline: as §5

[15] = A CellTox Green Cytotoxicity Assay to monitor cytotoxicity in HEK293 cells - 32 hour (AID 1224881); also: nearly all actives have a fitted effect of over 40% in size
Outline: as §3

[16] = qHTS assay to identify small molecule agonists of the hypoxia (HIF-1) signaling pathway (AID 1224846; active = well fitted activation curve with a large enough effect in the signal ratio in the repeat runs, not every such curve was filed as active; the % refers to the signal ratio)
Outline: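 Reporter induction in HRE-bla ME-180 cells is taken as agonism: cells sit 5 hrs after plating, receive compounds or DMSO only, incubate 17 hrs at 37C under 5% CO2, and are loaded with CCF4-AM for beta-lactamase FRET measurement.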

[17] = qHTS assay to identify small molecule antagonists of the estrogen related receptor (ERR) signaling pathway from Tox21 library (AID 1224848); also: nearly all actives have a fitted effect of over 50% in size
Outline: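 Quantitative high-throughput format: ERR reporter cells (2,000/well) pre-incubated 6 h, treated 18 h at 37 C with compounds in DMSO alongside positive and negative controls, then read by ONE-Glo luminescence.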

[18] = qHTS RealTime-Glo MT Cell Viability Assay in HEK293 cells - 32 hour (AID 1224868)
Outline: as §4

[19] = A CellTox Green Cytotoxicity Assay to monitor cytotoxicity in HEK293 cells - 0 hour (AID 1224869); also: nearly all actives have a fitted effect of over 50% in size
Outline: as §3

[20] = A CellTox Green Cytotoxicity Assay to monitor cytotoxicity in HepG2 cells - 40 hour (AID 1224879); also: nearly all actives have a fitted effect of over 40% in size
Outline: as §6
% is scaled to controls: 0 for no effect and ±100 for the full control effect.

CN1C(=O)CC[C@H]1c1cccnc1
inactive: outcome [1] | outcome [2] | outcome [3] | Potency [4] | outcome [5] | Potency [6] | Potency [7] | Potency [8] | max response [9] 1.45% and 7.43% | Potency [10] | outcome [11] | outcome [12] | Potency [13] | outcome [14] | Potency [15]

O=S(=O)(O)c1ccc(N=Nc2c(O)ccc3cc(S(=O)(=O)O)ccc23)cc1
inactive: outcome [1] | outcome [16] | outcome [3] | outcome [17] | Potency [18] | outcome [19] | Potency [6] | Potency [8] | max response [9] -20% | Potency [10] | outcome [11] | Potency [13] | Potency [20] | outcome [14] | Potency [15]

CCOCCOCCOCCO
inactive: outcome [1] | outcome [2] | outcome [16] | outcome [3] | outcome [5] | Potency [6] | Potency [7] | Potency [8] | max response [9] 3.42% and 9.26% | Potency [10] | outcome [11] | outcome [12] | Potency [13] | Potency [20] | outcome [14] | Potency [15]

CCOC(=O)c1ccc(N)cc1
inactive: outcome [1] | outcome [2] | outcome [3] | outcome [19] | outcome [5] | Potency [6] | Potency [7] | Potency [8] | max response [9] -17.4% | Potency [10] | outcome [11] | outcome [12] | Potency [13] | outcome [14] | Potency [15]

C=CCCCCCCCCC(=O)O
inactive: outcome [1] | outcome [2] | outcome [16] | outcome [3] | Potency [18] | outcome [19] | outcome [5] | Potency [6] | Potency [7] | Potency [8] | max response [9] 12.5% and 0.601% | Potency [10] | outcome [11] | outcome [12] | Potency [13] | outcome [14] | Potency [15]

CN(C)CCOC(=O)COc1ccc(Cl)cc1
inactive: outcome [1] | outcome [2] | outcome [3] | outcome [17] | Potency [18] | outcome [19] | outcome [5] | Potency [6] | Potency [7] | Potency [8] | max response [9] -6.44% and 0.203% | Potency [10] | outcome [11] | outcome [12] | Potency [13] | Potency [20] | outcome [14] | Potency [15]

CCCCCCCO
inactive: outcome [1] | outcome [2] | outcome [16] | outcome [3] | Potency [18] | outcome [19] | outcome [5] | Potency [6] | Potency [7] | Potency [8] | max response [9] 10.9% and 3.74% | Potency [10] | outcome [11] | outcome [12] | Potency [13] | Potency [20] | outcome [14] | Potency [15]
